# Results reported in PubChem BioAssay (Tox21).
# Records with an inconclusive call do not appear. Where a call stands in place of a potency, no number is given. Unmarked numbers belong to inactive results. Activity calls are given as the source filed them. Unless noted, calls come from the whole dose curve; as a rule, active = well fitted curve in the direction sought with a large enough effect in the repeat runs; inconclusive = weak or mixed curves; inactive = no such curve, though single readings can be large; an effect the other way counts as inactive or inconclusive. Positions of bridges follow the written chain, without caps; N, C: chain ends. Non-standard residues stand in square brackets, D forms with d. Residues, ends and D or L forms follow the SMILES beside them. ξ: configuration not given here. *: point of attachment. d(aThr) = C[C@@H](O)[C@@H](N)C(=O)O; ξThr(3R) = C[C@@H](O)C(N)C(=O)O; X3 = CC[C@@H](C)CCCCC(=O)*; dDab = NCC[C@@H](N)C(=O)O
# Experiments:
# [1] = qHTS assay to identify aromatase inhibitors - cell viability counter screen (AID 743084);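 note: cells stimulated with testosterone during compound exposure; nearly all actives have a fitted effect of over 55% in size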; note: potency is the fitted concentration of half-maximal effect
# [2] = qHTS assay to identify small molecule that activate the aryl hydrocarbon receptor (AhR) signaling pathway - cell viability counter screen (AID 743086); note: nearly all actives have a fitted effect of over 45% in size; note: potency is the fitted concentration of half-maximal effect
# How it was run: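 Cytotoxicity counter screen: CellTiter-Fluor signal (30 min, 37 C) in 4000 HepG2 cells/well carrying the DRE-luciferase reporter, following 24 h compound exposure at 37 C.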
# [3] = qHTS assay to identify small molecule phospholipidosis (PLD) inducers (AID 1259344; active = well fitted curve in the direction sought with a large enough effect; an effect the other way counts as inactive or inconclusive)
# How it was run: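 Phospholipidosis is scored by imaging LipidTOX-stained pits in HepG2 cells exposed to compound for 24 h at 37 C; pit counts and integrated intensities per well and per cell serve as outputs.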
# [4] = molecular target: Nuclear receptor subfamily 1 group I member 2 (Rattus norvegicus) (UniProt Q9R1A7); assay: Rat pregnane X receptor (rPXR) activation by small molecules, qHTS assay (AID 1346983); conditions: rPXR luciferase reporter cells, One-Glo luminescence, 24 h; max activation: stronger effect = higher value; note: nearly all actives have a fitted effect of over 20% in size; note: potency is the fitted concentration of half-maximal effect
# How it was run: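 Luminescent readout (One-Glo luciferase, 30 min room temperature) followed 24 hr compound treatment at 37 C of rPXR cells plated 2,000 per well and preincubated 5hr; qHTS format with compounds delivered in DMSO.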
# [5] = molecular target: Nuclear receptor subfamily 1 group I member 2 (Homo sapiens) (UniProt O75469); assay: CYP3A4 induction through human pregnane X receptor (PXR) by small molecules, qHTS assay (AID 1346984); note: nearly all actives have a fitted effect of over 40% in size; note: potency is the fitted concentration of half-maximal effect
# How it was run: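 Luminescence readout: luciferase signal after One-Glo (30 min, room temperature), following 3 h at 37C with 3uM final Luciferin-IPA P450 substrate. Cells were DPX-2 (HepG2, PXR/CYP3A4-luc co-transfected) dosed for 24 h.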
# [6] = molecular target: Nuclear receptor subfamily 1 group I member 2 (Homo sapiens) (UniProt O75469); assay: Human pregnane X receptor (PXR) activation by small molecules, qHTS assay (AID 1346985); note: nearly all actives have a fitted effect of over 40% in size; note: potency is the fitted concentration of half-maximal effect
# How it was run: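 DPX-2 cells (HepG2 co-transfected with a PXR response element and a CYP3A4-promoter luciferase construct) were seeded at 2,000 per well, rested 5 hr at 37C, then exposed to DMSO-dissolved compounds for 24 hr. Activation was read as luciferase luminescence.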
# [7] = molecular target: Aryl hydrocarbon receptor (Homo sapiens) (UniProt P35869); assay: qHTS assay to identify small molecule that activate the aryl hydrocarbon receptor (AhR) signaling pathway (AID 743085); note: nearly all actives have a fitted effect of over 15% in size; note: potency is the fitted concentration of half-maximal effect;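 for activation: HG2L7.5c1 human HepG2 liver cells with stably integrated DRE-driven firefly reporter; series mostly up to about 70 µM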
# How it was run: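 Cell line HG2L7.5c1 (human hepatoma, 20× DRE-luc). Plated, 5 h 37C, compound/DMSO added, 24 h 37C. CellTiter-Fluor 30 min 37C → fluorescence; then ONE-Glo 30 min RT → luminescence.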
# [8] = molecular target: Peroxisome proliferator-activated receptor gamma (Homo sapiens) (UniProt P37231); assay: qHTS assay to identify small molecule agonists of the peroxisome proliferator-activated receptor gamma (PPARg) signaling pathway (AID 743094; active = well fitted activation curve with a large enough effect in the signal ratio in the repeat runs, not every such curve was filed as active; the % refers to the signal ratio)
# How it was run: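 Beta-lactamase FRET fluorescence was the read-out after a 1 h room-temperature substrate step, following 17 h compound treatment at 37C of HEK293H cells expressing a UAS-driven bla reporter responsive to PPARg.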
# Chain of Nuclear receptor subfamily 1 group I member 2 (Rattus norvegicus) (Q9R1A7 whole entry, looked up): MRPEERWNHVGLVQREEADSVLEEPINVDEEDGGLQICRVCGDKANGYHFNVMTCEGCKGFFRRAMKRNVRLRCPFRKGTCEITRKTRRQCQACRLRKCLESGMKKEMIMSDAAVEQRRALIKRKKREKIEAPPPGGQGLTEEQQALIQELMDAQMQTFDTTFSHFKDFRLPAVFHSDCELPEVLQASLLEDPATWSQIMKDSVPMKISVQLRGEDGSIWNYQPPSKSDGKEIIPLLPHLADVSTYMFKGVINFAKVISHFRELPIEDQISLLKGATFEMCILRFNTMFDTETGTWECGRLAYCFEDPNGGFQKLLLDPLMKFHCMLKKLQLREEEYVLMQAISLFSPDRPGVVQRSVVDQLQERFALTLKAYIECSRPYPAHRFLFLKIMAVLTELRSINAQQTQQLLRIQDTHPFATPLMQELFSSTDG
# Chain of Aryl hydrocarbon receptor (Homo sapiens) (P35869 whole entry, looked up): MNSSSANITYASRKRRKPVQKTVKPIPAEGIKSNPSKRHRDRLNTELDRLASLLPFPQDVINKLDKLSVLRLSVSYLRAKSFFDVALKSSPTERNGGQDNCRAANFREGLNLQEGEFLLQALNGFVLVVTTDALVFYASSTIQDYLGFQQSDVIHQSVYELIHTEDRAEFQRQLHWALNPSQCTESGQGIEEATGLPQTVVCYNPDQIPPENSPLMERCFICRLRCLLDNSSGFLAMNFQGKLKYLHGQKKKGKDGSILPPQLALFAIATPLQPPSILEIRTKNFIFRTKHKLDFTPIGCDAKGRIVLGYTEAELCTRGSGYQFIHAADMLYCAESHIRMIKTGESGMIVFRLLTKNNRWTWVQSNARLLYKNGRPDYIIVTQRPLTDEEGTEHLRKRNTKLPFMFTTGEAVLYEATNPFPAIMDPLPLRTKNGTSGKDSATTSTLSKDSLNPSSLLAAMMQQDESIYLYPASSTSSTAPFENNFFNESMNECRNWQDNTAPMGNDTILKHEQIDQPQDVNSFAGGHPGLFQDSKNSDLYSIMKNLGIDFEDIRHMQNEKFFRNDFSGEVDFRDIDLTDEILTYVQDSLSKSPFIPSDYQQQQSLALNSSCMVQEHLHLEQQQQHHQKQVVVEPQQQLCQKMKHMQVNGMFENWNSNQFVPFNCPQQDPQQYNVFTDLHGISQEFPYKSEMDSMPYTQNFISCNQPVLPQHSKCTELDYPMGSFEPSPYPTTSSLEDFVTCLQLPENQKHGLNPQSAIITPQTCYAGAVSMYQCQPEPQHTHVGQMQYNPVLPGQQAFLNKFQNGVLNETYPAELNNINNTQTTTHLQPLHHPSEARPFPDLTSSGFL
# Chain of Peroxisome proliferator-activated receptor gamma (Homo sapiens) (P37231 whole entry, looked up): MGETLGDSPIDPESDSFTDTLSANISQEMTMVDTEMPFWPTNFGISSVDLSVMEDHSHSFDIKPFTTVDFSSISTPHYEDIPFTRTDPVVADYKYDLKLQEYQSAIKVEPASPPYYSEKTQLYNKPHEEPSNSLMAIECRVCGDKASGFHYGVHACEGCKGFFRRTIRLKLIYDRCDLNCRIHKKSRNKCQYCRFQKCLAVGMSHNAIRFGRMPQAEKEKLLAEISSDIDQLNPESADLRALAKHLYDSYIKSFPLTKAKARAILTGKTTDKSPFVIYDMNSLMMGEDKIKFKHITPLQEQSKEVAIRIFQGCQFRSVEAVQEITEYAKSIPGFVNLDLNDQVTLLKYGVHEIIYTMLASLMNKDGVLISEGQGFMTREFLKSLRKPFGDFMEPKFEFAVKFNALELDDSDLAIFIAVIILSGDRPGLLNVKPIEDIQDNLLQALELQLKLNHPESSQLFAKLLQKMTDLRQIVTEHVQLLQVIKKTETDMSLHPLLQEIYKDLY
SMILES,Potency [1],Potency [2],Potency [3],max activation [4],Potency [5],Potency [6],Potency [7],Potency [8],Potency [4]
COc1cc(-c2ccc(-[n+]3nc(-c4ccccc4)nn3-c3ccc([N+](=O)[O-])cc3)c(OC)c2)ccc1-[n+]1nc(-c2ccccc2)nn1-c1ccc([N+](=O)[O-])cc1,29.8 µM (active),26.6 µM (active),inactive,-16%,inactive,inactive,,,
CC(C)[C@@H](N)C(=O)O,inactive,inactive,inactive,2.42%,inactive,inactive,inactive,inactive,
O=C(OC[C@H]1O[C@](O)(COC(=O)c2cccnc2)[C@@H](OC(=O)c2cccnc2)[C@@H]1OC(=O)c1cccnc1)c1cccnc1,inactive,,inactive,1.1%,inactive,inactive,inactive,inactive,
CN=C1C=CC(=C(c2ccc(N(C)C)cc2)c2ccc(N(C)C)cc2)C=C1,6.68 µM (active),6.68 µM (active),inactive,-26%,inactive,inactive,,,
CC1(O)CCC(C(C)(C)O)CC1 (stereo not given),inactive,inactive,inactive,-1.3%,inactive,inactive,inactive,inactive,
C[C@H](N)C(=O)N[C@@H](C)P(=O)(O)O,inactive,inactive,inactive,-2.51%,inactive,inactive,inactive,inactive,
NC(=O)OCC(O)COc1ccc(Cl)cc1 (stereo not given),inactive,inactive,inactive,0.928%,inactive,inactive,,inactive,
CCN(CC)CCC(=O)N1c2ccccc2Sc2ccc(C(F)(F)F)cc21,inactive,,inactive,-1.59%,1 µM (active),6.31 µM (active),inactive,inactive,
Nc1ncnc2c1ncn2CCOCP(=O)(O)O,inactive,inactive,inactive,-0.588%,inactive,inactive,inactive,inactive,
CCCC1C(=O)N2C(N(C)C)=Nc3ccc(C)cc3N2C1=O (stereo not given),inactive,inactive,inactive,5.29%,inactive,inactive,,,
CC(C)[C@H](N)C(=O)OCC(CO)OCn1cnc2c(=O)[nH]c(N)nc21 (stereo not given in full),inactive,inactive,inactive,-3.1%,inactive,inactive,inactive,inactive,
CCCCCCCCCCCCOCCCN,inactive,inactive,inactive,-3.73%,inactive,inactive,,,
O=[N+]([O-])O[C@@H]1CO[C@H]2[C@@H]1OC[C@@H]2O,inactive,inactive,inactive,-3.54%,inactive,inactive,,inactive,
C=CCSSSCC=C,inactive,inactive,inactive,0.11%,inactive,inactive,inactive,inactive,
CN1c2c(nc(N)[nH]c2=O)NCC1CNc1ccc(C(=O)NC(CCC(=O)O)C(=O)O)cc1 (stereo not given),inactive,inactive,inactive,-0.71%,inactive,inactive,inactive,inactive,
CCCCCCCCCCCCCCCC(=O)OCC(COC(=O)CCCCCCCCCCCCCCC)OC(=O)CCCCCCCCCCCCCCC,inactive,inactive,inactive,-0.974%,inactive,inactive,inactive,inactive,
CCCCCCCCCCCCCCCCCC(=O)OC[C@@H](O)[C@H]1OC[C@H](O)[C@H]1O,inactive,inactive,inactive,-0.713%,inactive,inactive,inactive,inactive,
CCC(C)[C@@H](N)C(=O)O (stereo not given in full),inactive,inactive,inactive,-2.74%,inactive,inactive,inactive,inactive,
CCOc1ccc(N=Nc2ccc(N)cc2N)cc1,21.1 µM (active),,inactive,,inactive,inactive,0.944 µM (active),inactive,3.16 µM (active)
COc1ccc(/C=C/C(=O)OCCC(C)C)cc1,inactive,inactive,inactive,9.31%,inactive,inactive,inactive,inactive,

SMILES,Potency [1],Potency [2],Potency [3],max activation [4],Potency [5],Potency [6],Potency [7],Potency [8],Potency [4]
CCOC(=O)O[C@]1(C(=O)COC(=O)CC)CC[C@H]2[C@@H]3CCC4=CC(=O)C=C[C@]4(C)[C@H]3[C@@H](O)C[C@@]21C,inactive,inactive,inactive,13.1%,inactive,inactive,inactive,inactive,
C[N+]1(C)[C@@H]2CC(OC(=O)C(O)(c3cccs3)c3cccs3)C[C@H]1[C@@H]1O[C@@H]12 (stereo not given in full),inactive,,inactive,-1.38%,inactive,inactive,inactive,inactive,
CCCCC(C)(O)C/C=C/[C@H]1[C@H](O)CC(=O)[C@@H]1CCCCCCC(=O)OC (stereo not given in full),inactive,inactive,inactive,-4.82%,inactive,inactive,inactive,inactive,
CCCCC(=O)O[C@H]1CC[C@H]2[C@@H]3CCc4cc(O)ccc4[C@H]3CC[C@]12C,inactive,inactive,inactive,-1.73%,inactive,inactive,inactive,inactive,
O=C(Nc1ccc(O)cc1)c1ccccc1O,inactive,inactive,inactive,3.27%,11.2 µM (active),inactive,23.7 µM (active),inactive,
O=C(NNCNNC(=O)c1ccncc1)c1ccncc1,inactive,inactive,inactive,-3.41%,inactive,inactive,4.73 µM (active),inactive,
CCCCCCCCCCCCCCCCCC(=O)OCC(C)O (stereo not given),18.8 µM (active),33.5 µM (active),inactive,-10.2%,inactive,inactive,,inactive,
CC[C@@]1(O)C[C@H](O[C@H]2C[C@H](N(C)C)[C@H](O[C@H]3C[C@H](O)[C@H](O[C@H]4CCC(=O)[C@H](C)O4)[C@H](C)O3)[C@H](C)O2)c2c(cc3c(c2O)C(=O)c2c(O)cccc2C3=O)[C@H]1C(=O)OC,26.6 µM (active),0.668 µM (active),inactive,-18.5%,inactive,inactive,,,
C=CCOc1ccc(CC(=O)O)cc1Cl,inactive,inactive,inactive,-5.29%,inactive,inactive,,,
CCC(Cc1c(I)cc(I)c(O)c1I)C(=O)O (stereo not given),inactive,inactive,inactive,-2.63%,inactive,inactive,,,
C/C1=C2N=C(/C=C3N=C(/C(C)=C4\[N-][C@@](C)([C@@H]5N=C1[C@](C)(CCC(=O)NCC(C)OP(=O)(O)O[C@H]1[C@@H](O)[C@@H](n6cnc7cc(C)c(C)cc76)O[C@@H]1CO)[C@H]5CC(N)=O)[C@@](C)(CC(N)=O)[C@@H]4CCC(N)=O)[C@@](C)(CC(N)=O)[C@@H]\3CCC(N)=O)C(C)(C)[C@@H]/2CCC(N)=O.CC(=O)O.[Co] (stereo not given in full),23.7 µM (active),,inactive,-15.5%,inactive,inactive,inactive,inactive,
CC[C@@H](C)CCCCC(=O)N[C@H](CCN)C(=O)N[C@@H](C(=O)N[C@H](CCN)C(=O)N[C@@H]1CCNC(=O)C([C@@H](C)O)NC(=O)[C@@H](CCN)NC(=O)[C@@H](CCN)NC(=O)[C@@H](CC(C)C)NC(=O)[C@@H](Cc2ccccc2)NC(=O)[C@@H](CCN)NC1=O)[C@@H](C)O (stereo partly drawn) (X3-[dDab][d(aThr)][dDab][dDab][dDab][dF][dL][dDab][dDab][ξThr(3R)]; lactam 4-C),inactive,inactive,inactive,-6%,inactive,inactive,inactive,inactive,
CC1CS(=O)(=O)CCN1/N=C/c1ccc([N+](=O)[O-])o1 (stereo not given),inactive,,inactive,-7.04%,inactive,inactive,inactive,inactive,
C[Se]CCC(N)C(=O)O (stereo not given),inactive,inactive,inactive,-0.898%,inactive,inactive,,inactive,
O=C1NCCN1c1ncc([N+](=O)[O-])s1,inactive,inactive,inactive,-1.52%,inactive,inactive,inactive,inactive,
O=C(O)[C@H]1/C(=C/CO)O[C@@H]2CC(=O)N21,inactive,inactive,inactive,-2.31%,inactive,inactive,,inactive,
C=C1CC[C@@H]2[C@](C)(CO)[C@H](O)CC[C@@]2(C)[C@@H]1C/C=C1/C(=O)OC[C@H]1O,,inactive,inactive,-5.66%,inactive,inactive,inactive,,
O=C(O)CCC/C=C\C[C@@H]1[C@@H](/C=C/[C@@H](O)COc2cccc(C(F)(F)F)c2)[C@H](O)C[C@@H]1O,inactive,inactive,inactive,-3.83%,inactive,inactive,,inactive,
C[C@@H]1C[C@H]2[C@@H]3CCC4=CC(=O)C=C[C@]4(C)[C@@]3(F)[C@@H](O)C[C@]2(C)[C@@]1(O)C(=O)COC(=O)c1cccc(S(=O)(=O)O)c1,inactive,inactive,inactive,,inactive,inactive,,inactive,10 µM (active)
O=C(NNCS(=O)(=O)O)c1ccncc1,inactive,inactive,inactive,-0.625%,inactive,inactive,,inactive,
